Bioassay records deposited in PubChem BioAssay by National Center for Advancing Translational Sciences (NCATS).
GALK inhibitor = qHTS Assay for Inhibitors of Human Galactokinase (GALK); Purified GALK, Kinase-Glo residual ATP luminescence; 0.007% of 270,000 active; P51570; Potency, µM (doses to about 57.5 µM), for inactives: top-dose activity change, negative = inhibition, actives largely listed as inhibitors; also: potency is read from the fitted curve at half-maximal effect
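Compounds were pin-transferred into ATP buffer (35 uM final), then GALK plus galactose (5 nM, 100 uM final) was added. After 1 h at room temperature, Kinase-Glo Plus was added and luminescence read after 10 min.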
PLK1 PBD block = qHTS for Inhibitors of PLK1-PDB (polo-like kinase 1 - polo-box domain): Primary Screen; Serine/threonine-protein kinase PLK1 (Homo sapiens), P53350; Plk1 PBD binding of FITC phosphopeptide, fluorescence polarization; Potency, µM, inactives show max response, negative = inhibition, actives largely listed as inhibitors; 2.8% of 360,000 active; AID 720504, 2013; also: potency is read from the fitted curve at half-maximal effect; series mostly up to about 57 µM; nearly all actives have a fitted effect of over 65% in size
USP1 inh = Inhibitors of USP1/UAF1: Primary Screen | Ubiquitin carboxyl-terminal hydrolase 1 (Homo sapiens), O94782 | 0.23% of 390,000 active | AID 743255, 2014 | recombinant USP1/UAF1, Ub-Rhodamine cleavage fluorescence | Potency, µM (highest dose often 57.1 µM), inactives show top-dose activity change, negative = inhibition, actives largely listed as inhibitors; also: potency is read from the fitted curve at half-maximal effect; nearly all actives have a fitted effect of over 60% in size
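USP1/UAF1 complex at 1 nM was preincubated with compound for 15 min at room temperature, then Ub-Rho substrate (150nM final) was added. Fluorescence (480/540 nm) was read kinetically, 6 reads every 60 seconds.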
VDR inhibitor = Inhibitors of the vitamin D receptor (VDR): qHTS; VDR-SRC2-3 peptide fluorescence polarization, 2 h; Potency, µM, for the others: max response, negative = inhibition, most hits filed as inhibitors; 0.93% of 400,000 active; AID 504847, 2011; Vitamin D3 receptor (Homo sapiens), P11473; also: potency is read from the fitted curve at half-maximal effect
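VDR–SRC2-3 interaction, FP format. Cmpds 23 nl via pintool, brief spin, 2 h ambient incubation.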
Coupling enz = qHTS Assay for Inhibitors of Fructose-1,6-bisphosphate Aldolase from Giardia Lamblia: Coupling assay counterscreen; coupling enzyme system counterscreen, AmpLite Red fluorescence; AID 2472, 2010; activity change, negative = inhibition, % at 58.2 µM, hits read low; 0.67% of 290,000 active; in the data active = activity change below about -30%
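Counterscreen of the coupled detection system alone, without aldolase: glyceraldehyde-3-phosphate coupling enzymes plus AmpLite Red readout. Compounds at 57.5 uM final, 10 min RT preincubation, 20 min RT reaction, fluorescence 525/598 nm.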
USP2a block = qHTS Assay for Inhibitors of Ubiquitin-specific Protease USP2a Using CHOP2 as the Reporter; AID 463254, 2010; Potency, µM (top dose mostly 38.3 µM), inactives show at the top dose activity change, negative = inhibition, most hits filed as inhibitors; 0.01% of 330,000 active; USP2 core, Ub-CHOP2 coupled fluorogenic reporter, 485/531;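 also: potency is read from the fitted curve at half-maximal effect; plate controls were DMSO wells for no effect and full inhibition by NEM control for full effect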
Target sequence (O75604 whole entry, looked up): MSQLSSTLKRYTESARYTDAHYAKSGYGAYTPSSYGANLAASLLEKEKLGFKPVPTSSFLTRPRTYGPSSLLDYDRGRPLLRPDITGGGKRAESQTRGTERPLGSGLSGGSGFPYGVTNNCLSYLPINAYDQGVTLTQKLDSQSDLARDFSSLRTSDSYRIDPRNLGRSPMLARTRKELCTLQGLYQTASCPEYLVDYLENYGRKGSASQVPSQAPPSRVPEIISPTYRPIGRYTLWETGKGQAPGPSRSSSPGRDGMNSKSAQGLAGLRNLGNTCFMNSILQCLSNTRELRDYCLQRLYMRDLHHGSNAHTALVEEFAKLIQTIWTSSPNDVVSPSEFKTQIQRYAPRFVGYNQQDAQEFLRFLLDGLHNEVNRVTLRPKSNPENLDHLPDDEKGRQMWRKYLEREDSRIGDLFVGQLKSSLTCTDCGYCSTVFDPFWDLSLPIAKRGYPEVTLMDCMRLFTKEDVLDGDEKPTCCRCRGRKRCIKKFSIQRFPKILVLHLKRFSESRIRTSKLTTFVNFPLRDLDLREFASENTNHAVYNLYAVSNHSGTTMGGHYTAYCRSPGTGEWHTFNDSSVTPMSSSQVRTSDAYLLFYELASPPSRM
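Deubiquitinase activity read as fluorescence (485/531 nm) after Ub-CHOP2 cleavage activates the enterokinase reporter on its substrate; USP2 core 10nM, Ub-CHOP2 and substrate 25nM each, 30min compound preincubation then 60min RT; data normalized to NEM, curves fitted.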
Starred values were filed as active, the others as inactive. Only some compounds are listed: those with a hit (about 3.2% of all), similar ones and a draw of the others. Unless noted, calls follow the shape of the dose curve; as a rule, active = well fitted curve in the direction sought with a large enough effect; inconclusive = small, poorly fitted or top-dose-only effect, or another doubt; inactive = no such curve, though single readings can be large; an effect the other way counts as inactive or inconclusive. Unless noted, % is scaled to controls: 0 for no effect and ±100 for the full control effect.

Results for COCCn1c(SCc2cc(=O)n3ccsc3n2)nnc1-c1ccncc1 ?
GALK inhibitor: 0%; PLK1 PBD block: 24µM*; USP1 inh: -21%; VDR inhibitor: 6%; Coupling enz: 3; USP2a block: 0%

Results for O=C1/C(=C/c2ccccc2)CCCc2ccccc21 ?
GALK inhibitor: -2%; PLK1 PBD block: -18%; USP1 inh: -8%; VDR inhibitor: 34%; Coupling enz: 0; USP2a block: 0%

How did S=C(Cc1ccc(-c2ccccc2)cc1)N1CCOCC1 do in these assays?
PLK1 PBD block: -4%; USP1 inh: -19%; VDR inhibitor: -4%

Results for COc1ccc(-c2[nH]ncc2CN(CC2CCC(=O)N2)C(C)C)cc1F (stereo unspecified) ?
GALK inhibitor: 5%; PLK1 PBD block: 27µM*; USP1 inh: -17%; VDR inhibitor: inconclusive; Coupling enz: 2; USP2a block: 0%

How did Cc1cccc(CNC(=O)CCCn2nc(C)c3c(C)n(-c4ccccc4)nc3c2=O)c1 do in these assays?
GALK inhibitor: -4%; PLK1 PBD block: -5%; USP1 inh: -9%; VDR inhibitor: -18%; USP2a block: 4%

What do the screens show for `CCOC(=O)c1c(C)sc(-c2c(-c3cccc(Cl)c3)[nH]c3c2c(=O)n(C)c(=O)n3C)c1O`?
USP1 inh: 16µM*; VDR inhibitor: -13%

What do the screens show for `CCN(CC)c1ccc(/C=C2/C(=O)c3ccc(C(=O)O)cc3C2=O)cc1`?
GALK inhibitor: -1%; PLK1 PBD block: 6%; USP1 inh: 13µM*; VDR inhibitor: -1%; Coupling enz: 2; USP2a block: 13%

Results for O=C1[C@H]2[C@@H](c3ccc(Cl)cc3)N3C(=O)N(c4cccc(Cl)c4)C(=O)[C@@]3(Cc3ccc(Cl)cc3)[C@H]2C(=O)N1C1CCCCC1 ?
PLK1 PBD block: 3%; USP1 inh: -15%; VDR inhibitor: -6%; USP2a block: 1%

Results for Cc1onc(-c2ccccc2)c1C(=O)N(Cc1ccco1)Cc1cccs1 ?
GALK inhibitor: 7%; PLK1 PBD block: -14%; USP1 inh: -18%; VDR inhibitor: -6%; Coupling enz: -35*; USP2a block: -8%

How did CN(C)/C=N/c1c(C#N)cnn1-c1ncnc2sc(-c3ccccc3)cc12 do in these assays?
GALK inhibitor: 1%; PLK1 PBD block: -2%; USP1 inh: -5%; VDR inhibitor: 4%; Coupling enz: -2; USP2a block: 0%

What do the screens show for `COc1ccc(N2CCN(C(=O)c3[nH]c4ccc(OC)cc4c3C)CC2)cc1`?
GALK inhibitor: 0%; PLK1 PBD block: 27µM*; USP1 inh: -26%; VDR inhibitor: -21%; Coupling enz: -3; USP2a block: 1%

What do the screens show for `Cc1ccn2cc(-c3cccc(NC(=O)c4ccccc4)c3)nc2c1`?
GALK inhibitor: 1%; PLK1 PBD block: 7%; USP1 inh: -21%; VDR inhibitor: -6%; Coupling enz: -1; USP2a block: -1%

What do the screens show for `S=C(Nc1ccc(Cl)cc1Cl)Nn1cnnc1`?
GALK inhibitor: 0%; PLK1 PBD block: 6.7µM*; USP1 inh: -19%; VDR inhibitor: inconclusive; Coupling enz: 1; USP2a block: 1%

Results for COc1cccc(C(=O)NC(=S)Nc2ccc(Cl)c(C(=O)O)c2)c1 ?
GALK inhibitor: 0%; PLK1 PBD block: -27%; USP1 inh: -11%; VDR inhibitor: -1%; Coupling enz: 17

How did COc1ccc(Nc2cc(C)c3c(O)cccc3n2)cc1 do in these assays?
GALK inhibitor: -2%; PLK1 PBD block: 27µM*; USP1 inh: -21%; VDR inhibitor: inconclusive; Coupling enz: -30*; USP2a block: 1%

How did Cc1ccc(S(=O)(=O)N2CCN(C(=O)COc3ccc(NC(=O)c4ccco4)cc3)CC2)cc1 do in these assays?
GALK inhibitor: -1%; PLK1 PBD block: 17µM*; USP1 inh: -14%; VDR inhibitor: -24%; Coupling enz: 2; USP2a block: 3%

What do the screens show for `O=C(/C=C/c1ccccc1)CCN1CCCCC1`?
PLK1 PBD block: 6.7µM*; USP1 inh: -5%; VDR inhibitor: 28µM*

How did O=c1[nH]c2ccc(NCc3ccc(OCc4ccccc4Cl)cc3)cc2[nH]1 do in these assays?
PLK1 PBD block: -6%; USP1 inh: -19%; VDR inhibitor: -5%; Coupling enz: 0; USP2a block: -2%

Results for O=C(NC(=S)Nc1ccccc1N1CCCC1)c1ccco1 ?
GALK inhibitor: 5%; PLK1 PBD block: inconclusive; USP1 inh: inconclusive; VDR inhibitor: -3%; Coupling enz: -38*; USP2a block: -3%

Results for Cc1ccc2cc3cc(C(=O)N4CC(C)CC(C)C4)oc3nc2c1 (stereo unspecified) ?
GALK inhibitor: 0%; PLK1 PBD block: 13µM*; USP1 inh: -26%; VDR inhibitor: -3%; Coupling enz: -5; USP2a block: 1%

Results for Nc1cc(N)nc(SCC(=O)c2ccccc2)n1 ?
GALK inhibitor: -3%; PLK1 PBD block: 24µM*; USP1 inh: 2%; VDR inhibitor: -7%; Coupling enz: 0; USP2a block: -1%

What do the screens show for `COc1ccc(-n2c(Cc3cccn3C)nnc2SCC(=O)Nc2nccs2)cc1`?
GALK inhibitor: 0%; PLK1 PBD block: 0%; USP1 inh: -19%; VDR inhibitor: 5%; Coupling enz: -3; USP2a block: 3%

How did Nc1ccc(-n2cnc3cc([N+](=O)[O-])ccc32)cc1 do in these assays?
GALK inhibitor: -1%; PLK1 PBD block: -4%; USP1 inh: -11%; VDR inhibitor: -13%; Coupling enz: -6; USP2a block: 1%

What do the screens show for `Cc1cc(NC(=O)c2ccccc2)cc(NC(=O)c2ccccc2)c1C`?
GALK inhibitor: 1%; PLK1 PBD block: -25%; USP1 inh: -2%; VDR inhibitor: -7%; Coupling enz: 3; USP2a block: 1%

What do the screens show for `Cc1cc(F)c(F)c(C(=O)N2CCOCC2)c1Cl`?
GALK inhibitor: 2%; PLK1 PBD block: -4%; USP1 inh: -4%; VDR inhibitor: -1%; Coupling enz: 2; USP2a block: 0%

What do the screens show for `COC(=O)/C(=C/Nc1ccc(O)cc1)[N+](=O)[O-]`?
GALK inhibitor: -3%; PLK1 PBD block: -4%; USP1 inh: -18%; VDR inhibitor: -3%; Coupling enz: -36*; USP2a block: 2%
